The nature of experiment [1]: Tanguay_ZF_120hpf_JAW_legacy: (Legacy) Oregon State University Tanguay Lab 120 Hour Post-fertilization zebrafish Assay for Jaw Malformation (AID 2283638). The procedure, abridged:
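Binary jaw-malformation call at 120 hpf by brightfield microscopy. Embryos (Tropical 5D strain, chorion removed at 4 hpf) were dosed statically at 6 hpf, one per well, at 28C with 0.64% DMSO. Embryos that died were not scored.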

A short description of experiment [2]: Tanguay_ZF_120hpf_OTIC_legacy: (Legacy) Oregon State University Tanguay Lab 120 Hour Post-fertilization zebrafish Assay for Otic Vesicle Malformation (AID 2283639). The procedure, abridged: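 Binary scoring of otic vesicle defects at 120 hpf in zebrafish (Tropical 5D) held under static exposure at 28C, sealed and shaded, with final DMSO 0.64%. Embryos dying by 24 or 120 hpf excluded; fitted positively against DMSO.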

The nature of experiment [3]: Tanguay_ZF_120hpf_PE_legacy: (Legacy) Oregon State University Tanguay Lab 120 Hour Post-fertilization zebrafish Assay for Pericardial Edema (AID 2283640). The procedure, abridged:
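Scoring was binary, by brightfield microscopy at 120 hpf, and skipped where mortality occurred. Wild-type embryos were kept under sealed, foil-covered static exposure at 28C in 0.64% (vol/vol) DMSO.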

Experiment [4] can be described thus: Tanguay_ZF_120hpf_PFIN_legacy: (Legacy) Oregon State University Tanguay Lab 120 Hour Post-fertilization zebrafish Assay for Pectoral Fin Malformation (AID 2283648).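 Also: each larva judged yes or no for fin defect by brightfield with dead larvae skipped.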 The procedure, abridged: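 Binary pectoral fin malformation call at 120 hpf by brightfield microscopy; 5D wild-type zebrafish, chorion removed at 4 hpf, one embryo per well from 6 hpf, static exposure at 28C; DMSO (0.64% final) as baseline.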

Experiment [5] in a line: Tanguay_ZF_120hpf_CFIN_legacy: (Legacy) Oregon State University Tanguay Lab 120 Hour Post-fertilization zebrafish Assay for Caudal Fin Malformation (AID 2283649). The procedure, abridged:
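Binary brightfield scoring of caudal fin defects at 120 hpf after static, light-shielded exposure at 28C from 6 hpf. Tropical 5D embryos, chorion removed with pronase at 4 hpf, final DMSO 0.64%.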

The nature of experiment [6]: Tanguay_ZF_120hpf_PIG_legacy: (Legacy) Oregon State University Tanguay Lab 120 Hour Post-fertilization zebrafish Assay for Pigmentation Malformation (AID 2283650). The procedure, abridged:
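Brightfield scoring of pigmentation malformation at 120 hpf, recorded as binary present/absent per larva. Exposure: dechorionated 5D wild-type embryos, one per well, static from 6 hpf at 28C, final DMSO 0.64% (vol/vol). Dead embryos not scored.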

Experiment [7] in a line: Tanguay_ZF_120hpf_CIRC_legacy: (Legacy) Oregon State University Tanguay Lab 120 Hour Post-fertilization zebrafish Assay for Circulatory Malformation (AID 2283651). The procedure, abridged: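 Binary circulatory malformation call at 120 hpf by brightfield imaging of zebrafish larvae; chorion removed at 4 hpf, static exposure from 6 hpf in sealed dark plates at 28C, final DMSO 0.64%; non-mortality endpoints skipped if embryo died.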

Experiment [8] can be described thus: Tanguay_ZF_120hpf_SWIM_legacy: (Legacy) Oregon State University Tanguay Lab 120 Hour Post-fertilization zebrafish Assay for Swim Bladder Malformation (AID 2283654).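 Also: swim bladder malformation in each larva scored yes or no under brightfield.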 The procedure, abridged:
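Tropical 5D embryos dechorionated at 4 hpf; 1 embryo/well from 6 hpf; static, sealed, dark exposure at 28C until 120 hpf; final DMSO 0.64%; 5uM trimethyltin chloride positive control; swim bladder defect recorded yes/no; dead embryos not scored.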

Experiment [9] in a line: Tanguay_ZF_120hpf_NC_legacy: (Legacy) Oregon State University Tanguay Lab 120 Hour Post-fertilization zebrafish Assay for Notochord and Tail Malformation (AID 2283656). The procedure, abridged: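 Binary scoring of notochord distortion by brightfield microscopy; embryos dying were not scored. Wild-type Tropical 5D embryos, chorion removed, exposed singly and statically from 6 to 120 hpf, 28C, sealed, 0.64% DMSO.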

Read-out in experiment [10]: Broad substrate specificity ATP-binding cassette transporter ABCG2 (Homo sapiens) (UniProt Q9UNQ0)
The experiment can be described thus: CLD_ABCG2_6hr: CellzDirect (CLD) Gene Expression Assay for ABC Transporter (ABCG2) at 6 hours (AID 2283660). The procedure, abridged: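 ABCG2 mRNA induction measured by qNPA chemiluminescence in human primary hepatocyte cultures, 6 h post-dose. Chemicals tested at several concentrations against a 0.2% DMSO vehicle; positive-direction fit relative to DMSO.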

The test system of experiment [11] is Thyroperoxidase (TPO), gene 54314. Description: CCTE_Simmons_AUR_rTPO: CCTE's Amplex UltraRed Assay for Thyroperoxidase (TPO) Inhibition, Simmons Lab (AID 2283662).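 As to AC50: potency for loss of signal meaning inhibition of peroxidase activity.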 The procedure, abridged: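 Rat thyroid microsomes (5 ug protein) with 25 uM Amplex UltraRed and 300 uM H2O2 in 200 mM phosphate buffer, 30 min at 37C in dark; fluorescence 544/590 nm. Eight concentrations, 5 nM–87.5 uM final, 0.5% DMSO, triplicate biological replicates.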

A short description of experiment [12]: Tanguay_ZF_120hpf_BRAI_legacy: (Legacy) Oregon State University Tanguay Lab 120 Hour Post-fertilization zebrafish Assay for Brain Malformation (AID 2283641). The procedure, abridged:
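Binary brightfield scoring of brain malformation at 120 hpf in Tropical 5D larvae held under static exposure at 28C (0.64% v/v DMSO), non-mortality endpoints skipped if dead. Positive control: 5uM trimethyltin chloride; fit versus DMSO.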

Experiment [13] can be described thus: Tanguay_ZF_120hpf_TRUN_legacy: (Legacy) Oregon State University Tanguay Lab 120 Hour Post-fertilization zebrafish Assay for Truncated Body (AID 2283655). The procedure, abridged:
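Binary presence/absence of truncated body is recorded at 120 hpf by brightfield, with non-mortality endpoints skipped after death. Exposure is static from 6 hpf in sealed dark plates at 28C, using dechorionated wild-type zebrafish, 0.64% DMSO.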

Read-out in experiment [14]: ABC Transporter (ABCB1), ABCB1 (gene 5243)
Description: CLD_ABCB1_6hr: CellzDirect (CLD) Gene Expression Assay for ABC Transporter (ABCB1) at 6 hours (AID 2283659).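 Also: hits raise ABCB1 transcript above the DMSO vehicle baseline.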 The procedure, abridged:
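ABCB1 transcript measured by quantitative nuclease protection assay, chemiluminescent read-out, 6 h after dosing human hepatocyte cultures (0.2% DMSO vehicle, daily redosing). Activity fitted as increase over DMSO baseline; cytotoxicity flagged by phase-contrast morphology.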

Read-out in experiment [15]: xenobiotic metabolism (CYP1A2), CYP1A2 (gene 1544)
Description: CLD_CYP1A2_6hr: CellzDirect (CLD) Gene Expression Assay for xenobiotic metabolism (CYP1A2) at 6 hours (AID 2283663). The procedure, abridged:
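mRNA levels quantified by quantitative nuclease protection assay with chemiluminescence, 6 h after dosing human primary hepatocyte cultures (two donors) across several concentrations, vehicle 0.2% DMSO. Induction fitted upward versus DMSO; phase-contrast cytotoxicity annotated.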

Read-out in experiment [16]: xenobiotic metabolism (CYP1A1), CYP1A1 (gene 1543)
The experiment can be described thus: CLD_CYP1A1_6hr: CellzDirect (CLD) Gene Expression Assay for xenobiotic metabolism (CYP1A1) at 6 hours (AID 2283661). The procedure, abridged:
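Read-out 6 h post-dose: qNPA chemiluminescent quantitation of transcript induction against 0.2% DMSO. Cells were cultured primary human hepatocytes from two separate donor preparations; phase-contrast morphology annotated apparent cytotoxicity.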

Read-out in experiment [17]: solute carrier (SLC22A6), SLC22A6 (gene 9356)
The experiment can be described thus: LTEA_HepaRG_SLC22A6: Life Technologies and Expression Analysis (LTEA) Assay for solute carrier (SLC22A6) using HepaRG (AID 2283653; active = hit-call score of the fitted dose curve at least 0.9, where 1 is the maximum; inactive = score below 0.9). The conditions noted are these: mRNA level, 48 h; actives raise or lower the signal. The procedure, abridged: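 SLC22A6 transcript was measured by TaqMan qRT-PCR, normalized to three housekeeping genes, after 48 h duplicate exposure of HepaRG cells (100 uM top, half-log steps, 0.5% DMSO); bidirectional fit against vehicle.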

Read-out in experiment [18]: matrix metalloproteinase-1 (MMP1), MMP1 (gene 4312)
Description: LTEA_HepaRG_MMP1: Life Technologies and Expression Analysis (LTEA) Assay for matrix metalloproteinase-1 (MMP1) using HepaRG (AID 2283658; active = hit-call score of the fitted dose curve at least 0.9, where 1 is the maximum; inactive = score below 0.9). As to conditions: mRNA level, 48 h; actives raise or lower the signal. The procedure, abridged:
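qRT-PCR (TaqMan, Fluidigm arrays) of MMP1 transcript, normalized against three housekeeping genes and fitted in both directions relative to 0.5% DMSO vehicle. Human HepaRG cultures received duplicate 48 h exposures across 8 points, highest 100 uM with half-log steps.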

Records with an inconclusive call do not appear. Activity calls are given as the source filed them. The calls were made as follows, unless noted: active = hit-call score of the fitted dose curve at least 0.9, where 1 is the maximum; inconclusive = response in the unintended direction; inactive = score below 0.9.

The term AC50 denotes the concentration giving half of the maximal activity seen.

Sequence of Broad substrate specificity ATP-binding cassette transporter ABCG2 (Homo sapiens) (Q9UNQ0 whole entry, looked up): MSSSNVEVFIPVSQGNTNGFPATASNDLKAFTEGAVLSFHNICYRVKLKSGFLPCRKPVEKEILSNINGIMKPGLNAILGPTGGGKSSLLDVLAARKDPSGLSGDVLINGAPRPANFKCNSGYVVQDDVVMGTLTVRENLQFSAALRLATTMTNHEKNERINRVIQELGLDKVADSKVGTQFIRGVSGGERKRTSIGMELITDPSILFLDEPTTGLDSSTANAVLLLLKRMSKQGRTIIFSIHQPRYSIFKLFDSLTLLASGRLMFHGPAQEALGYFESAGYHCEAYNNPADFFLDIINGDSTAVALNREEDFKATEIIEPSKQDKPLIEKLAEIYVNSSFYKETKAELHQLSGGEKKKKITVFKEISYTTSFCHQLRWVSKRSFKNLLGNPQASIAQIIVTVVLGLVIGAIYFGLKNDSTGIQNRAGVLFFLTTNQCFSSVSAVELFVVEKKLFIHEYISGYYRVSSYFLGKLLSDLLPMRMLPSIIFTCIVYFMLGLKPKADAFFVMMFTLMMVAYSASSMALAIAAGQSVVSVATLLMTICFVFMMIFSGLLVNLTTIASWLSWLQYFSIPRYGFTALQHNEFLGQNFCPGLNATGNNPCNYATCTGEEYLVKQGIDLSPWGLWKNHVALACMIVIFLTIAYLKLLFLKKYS

For the compound `CCOP(=O)(SC(C)CC)N1CCSC1=O` (configuration not stated), the compound was called inactive in experiment [1], in experiment [2], in experiment [3], in [4], in experiment [5] and in [6]. Also, the call in [7], in experiment [8], in [9] and in experiment [10] was inactive. For the same compound, the AC50 in experiment [11] is 43.8 µM (active).
Consider `CCC(=NOC/C=C/Cl)C1=C(O)CC(C2CCOCC2)CC1=O` (configuration not stated), for which the compound was called inactive in [1], in experiment [2], in [3], in [12], in experiment [5] and in experiment [6]. Also, the call in experiment [7], in experiment [8], in [13], in experiment [9], in [14] and in experiment [10] was inactive. In experiment [11], the outcome was inactive.
Consider `C[N+]1(C)CCCCC1`, for which the compound was classed as inactive in [1], in [2], in experiment [3], in experiment [12], in experiment [5] and in [6]. For the same compound, the outcome in experiment [7], in [8], in experiment [13], in [9], in experiment [10] and in experiment [15] was inactive.
On to `COc1cc(OC)nc(Sc2cccc(Cl)c2C(=O)O)n1`, for which the compound was called inactive in [1], in experiment [2], in [3], in experiment [12], in [5] and in [6]. Further, the compound was called inactive in experiment [7], in experiment [8], in [13], in [9] and in experiment [10].
As for `CN(C)C(=O)Nc1cccc(C(F)(F)F)c1`, the result in experiment [1], in experiment [2], in experiment [3], in experiment [4], in experiment [5] and in experiment [6] was inactive. For the same compound, the compound was called inactive in experiment [7], in [8], in experiment [9], in [10] and in [16].
In the case of `CCCSP(=O)(OCC)SCCC`, the compound was classed as inactive in experiment [1], in experiment [2], in experiment [3], in [4], in [5] and in experiment [6]. Further, the compound was classed as inactive in experiment [7], in experiment [8], in [9] and in experiment [10]. For the same compound, in experiment [11], the AC50 was 19.4 µM (active).
As to `CCOC(=O)CC(SP(=O)(OC)OC)C(=O)OCC` (configuration not stated), the compound was called inactive in experiment [1], in experiment [2], in experiment [3], in experiment [12], in [4] and in [5]. Also, the outcome in experiment [6], in experiment [7], in [17], in [8], in experiment [9] and in experiment [18] was inactive. Moreover, the AC50 in experiment [11] was 29.2 µM (active).

Values taken from PubChem BioAssay (EPA / NIEHS).
